# Test results: PubChem BioAssay (Tox21)
# Values without a mark were called inactive. A call without a number means that no potency is given here. Calls of active or inactive are those of the source. Calls come from the whole dose curve; as a rule, active = well fitted activation curve with a large enough effect in the repeat runs; inconclusive = weak or mixed curves; inactive = flat fitted curve, though single readings scatter.
# Biological target: KiSS-1 receptor (Homo sapiens) (UniProt Q969F8)
# Assay: Human kisspeptin (KISS1R) small molecule agonists, calcium flux assay in KISS1R-HEK293 cells (AID 1920064)
# Settings: KISS1R-HEK293, calcium flux fluorescence, agonist; series mostly up to 76.8 µM
# Text: National Center for Advancing Translational Sciences [NCATS]
# Division of Preclinical Innovation [DPI]
# U.S. Environmental Protection Agency [EPA]
# National Institutes of Environmental Health Sciences [NIEHS]
# National Toxicology Program [NTP]
# U.S. Food and Drug Administration [FDA]
# Kisspeptin and its receptor KISS1R play key roles in mammalian reproduction due to their involvement in the onset of puberty and control of the hypothalamic-pituitary-gonadal axis such as regulates GnRH release from the hypothalamus. The kisspeptin/KISS1R system also plays a direct role in peripheral organs (including the ovary, testis, uterus, and placenta) and is implicated in reproductive diseases such as miscarriage and polycystic ovary syndrome (PCOS). Abnormal KISS1R activity is associated with abnormal puberty, infertility, endometriosis, and hormone-dependent tumors. The KISS1 receptor (KISS1R, also called GPR54), a G-protein-coupled receptor (GPCR), acts (through phospholipase C) to increase intracellular inositol trisphosphate and then release intracellular calcium stores. Cell-based KISS1R-HEK293 assay is using HEK293 cells that have been genetically engineered to express the human KISS1R, which activity can be measured by calcium signaling. A compound/drug can activate (agonist) KISS1R that can be monitored by levels of intracellular calcium.
# KISS1R-HEK293 cells developed by Codex Corp contain human KISS1R gene, which was stably integrated into HEK 293 cells. The compound activation can be detected by fluorescence intensity via calcium flux assay. This cell line has been used to screen the Tox21 10K compound library to identify agonists of KISS1R.
# KISS1R-Hek293 cells were dispensed at 1500 cells/4uL/well in 1536-well black wall/clear bottom plates using a multidrop dispenser. After the assay plates were incubated at a 37 C/5% CO2 incubator for 18 hours, 4 microL of Calcium Dye Solution was added to each well. The plates were incubated at 37 C for 1 hour. And then 23 nL of compounds dissolved in DMSO, positive controls, or DMSO only was transferred to the assay plate by a pin tool station. The fluorescence intensity in the plates was measured using FDSS 7000EX kinetic plate reader with a filter set of Ex/Em=480/540 for 3 min at 1 sec intervals. Each test compound was measured at 15 concentrations and in triplicates.
# Sequence of KiSS-1 receptor (Homo sapiens) (Q969F8 whole entry, looked up): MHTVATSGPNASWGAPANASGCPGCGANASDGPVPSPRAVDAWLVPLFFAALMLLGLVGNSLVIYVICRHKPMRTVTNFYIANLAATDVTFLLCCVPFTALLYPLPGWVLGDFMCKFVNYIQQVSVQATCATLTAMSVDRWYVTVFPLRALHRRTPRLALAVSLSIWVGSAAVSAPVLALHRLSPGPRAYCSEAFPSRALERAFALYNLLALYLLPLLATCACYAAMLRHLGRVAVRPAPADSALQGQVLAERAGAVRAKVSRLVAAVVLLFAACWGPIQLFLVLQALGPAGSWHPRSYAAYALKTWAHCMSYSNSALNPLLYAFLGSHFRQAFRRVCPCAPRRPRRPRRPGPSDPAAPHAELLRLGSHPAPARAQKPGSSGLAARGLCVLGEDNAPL
SMILES,Potency,activation
CC(CN)CCCN (stereo not given),inactive,–
CC(C)(C)c1cc(/C=C2\SC(=N)NC2=O)cc(C(C)(C)C)c1O,inactive,–
Oc1ccc(Cc2ccccc2)cc1,inactive,–
Nc1ccn([C@H]2CS[C@@H](CO)O2)c(=O)n1,inactive,–
COC(=O)[C@]1(C)CCC[C@@]2(C)[C@H]1CC=C1C=C(C(C)C)CC[C@@H]12,inactive,–
Cc1nc2c([nH]1)c(=O)n(C)c(=O)n2Cc1ccco1,inactive,–
N#Cc1ccccc1C#N,inactive,–
CC(C)(C)c1ccc(-c2ccc(C(C)(C)C)cc2)cc1,inactive,–
CCCCc1oc2ccc(NS(C)(=O)=O)cc2c1C(=O)c1ccc(OCCCN(CCCC)CCCC)cc1,inactive,–
N[C@@H](CCC(=O)N[C@@H](CS)C(=O)NCC(=O)O)C(=O)O,–,0.132% [at 15.8 µM]
CN(C/C=C/C#CC(C)(C)C)Cc1cccc2ccccc12,inactive,–
CCCC(=O)OC,inactive,–
CCCCCCOc1ccc(O)cc1,inactive,–
OC[C@H]1O[C@@H](OCCc2ccc(O)cc2)[C@H](O)[C@@H](O)[C@@H]1O,inactive,–
CC(=O)Nc1ccc(S(=O)(=O)Cl)cc1,inactive,–
CC1CCCC1,inactive,–
CC(C)COC(=O)c1ccc(O)cc1,inactive,–
CCCCOCCOCCOCCOCCO,inactive,–
Nc1c(Cl)cc(Cl)cc1[N+](=O)[O-],inactive,–
CC1(C)C(=O)N(Br)C(=O)N1Br,inactive,–

SMILES,Potency,activation
COC(C)(C)OC,inactive,–
CNC(C)=O,inactive,–
N#CCCNCCC#N,inactive,–
CN(C)[C@@H](CCOc1cccc2ccccc12)c1ccccc1,inactive,–
CCCc1nc(C)c2c(=O)[nH]c(-c3cc(S(=O)(=O)N4CCN(CC)CC4)ccc3OCC)nn12,inactive,–
CCCCCCCCCC[N+](C)(CCCCCCCCCC)CCC[Si](OC)(OC)OC,inactive,–
COCC(=O)O[C@]1(CCN(C)CCCc2nc3ccccc3[nH]2)CCc2cc(F)ccc2[C@@H]1C(C)C,inactive,–
CC(C)(CO)[N+](=O)[O-],inactive,–
C[C@]12CC[C@H]3C(=CCc4cc(O)ccc43)[C@@H]1CCC2=O,inactive,–
O=C(O)c1ccc(-n2nc(-c3ccccc3O)nc2-c2ccccc2O)cc1,inactive,–
O=C(c1ccccc1)c1ccc(O)cc1O,inactive,–
CNCCCC1c2ccccc2C=Cc2ccccc21,inactive,–
OCCN1CCOCC1,inactive,–
CCOC(=O)OC(C)OC(=O)[C@@H]1N2C(=O)[C@@H](NC(=O)[C@H](N)c3ccccc3)[C@H]2SC1(C)C (stereo not given in full),inactive,–
C=C(C)C(=O)OCCOCCOC(=O)C(=C)C,inactive,–
CCN(Cc1ccccc1)c1ccccc1,inactive,–
O=S(=O)(O)c1ccccc1/C=C/c1ccc(-c2ccc(/C=C/c3ccccc3S(=O)(=O)O)cc2)cc1,inactive,–
O=C1c2ccccc2Cc2ccccc21,inactive,–
Cc1ccccc1N=C(N)Nc1ccccc1C,inactive,–
COc1cccc(N(C)C(=S)Oc2ccc3c(c2)CCCC3)n1,inactive,–
